Screens deposited in PubChem BioAssay by several laboratories.
In the library only some 4.2% were active in any assay of this set; here they are far more common.
NLRP3 yeast inh – NALP3 inhibition in yeast. Yeast reconstituted NLRP3/ASC/caspase-1, beta-gal luminescence, 24 h. AID 2825. inhibition, % at 10 µM. 330,000 compounds, 0.39% hits;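 active = inhibition of 50% or more; inactive = inhibition below 50%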;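 also: plate controls were induced DMSO wells for no effect and uninduced yeast grown without galactose for full effect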
NALP1 yeast inh – inhibitors of NALP1 inflammasome in yeast; inhibition, % at 10 µM; 280,000 compounds, 0.61% hits; S. cerevisiae NALP1/ASC/caspase-1 growth, X-gal OD620, 72 h; in the data active = inhibition mostly above about 24%, no sharp cut-off; inactive = mostly below about 32%
tim23-1 inh – inhibits growth of tim23-1 mutant yeast; 330,000 compounds, 1.3% hits; inhibition, % at 20 µM; S. cerevisiae tim23-1 growth, BacTiter-Glo luminescence, 24 h; AID 463212;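 active = growth inhibition of the mutant yeast at or above 50%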;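 also: temperature-sensitive mutant grown at 25 °C; plate controls were DMSO-treated mutant yeast for no effect and medium wells lacking yeast for full effect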
PfHsp90 yeast 2 – growth inhibition of yeast expressing Plasmodium Hsp90. S. cerevisiae expressing PfHsp90, BacTiter-Glo ATP, 48 h; yeast lacking PDR1 and PDR3 efflux regulators. inhibition, % at 9.4 µM. 310,000 compounds, 0.32% hits. AID 504621;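 active = every replicate shows inhibition above about 80%, whatever the replicate mean, limit read from the data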;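 also: 0% = DMSO neutral controls and 100% = 20 µM radicicol positive controls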
tim10-1 inh – inhibits growth of tim10-1 mutant yeast; 330,000 compounds, 2.2% hits; S. cerevisiae tim10-1 ts strain growth, BacTiter-Glo, 24 h; inhibition, % at 20 µM;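 active = inhibition of at least 40%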;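 also: mutant grown at 25 °C; 0% = DMSO wells with yeast and 100% = wells holding no yeast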
TIM10 inh – TIM10 yeast growth inhibition; inhibition, % at 10 µM; S. cerevisiae TIM10 strain growth, BacTiter-Glo luminescence, 24 h; 330,000 compounds, 1.4% hits;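 active = inhibition of 40% or more at the single tested concentration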;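 also: wild-type TIM10 isogenic control strain grown at permissive 25 °C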
tim10-1 confirm – confirmation of tim10-1 mutant yeast growth inhibitors | shares compounds with tim10-1 inh | S. cerevisiae tim10-1 ts strain growth, BacTiter-Glo, 24 h | inhibition, % at 20 µM | 7,400 compounds, 56% hits | AID 463213;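 active = inhibition of yeast growth at or above a set limit in either of two repeat tests at 20 µM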;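 also: tim10-1 mutant grown at permissive 25 °C to find synthetic lethal compounds; 0% = DMSO yeast wells and 100% = medium wells without yeast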
TIM10 conf – confirmation of TIM10 yeast growth inhibitors | inhibition, % at 10 µM | AID 463215 | 4,600 compounds, 63% hits | shares compounds with TIM10 inh | S. cerevisiae tim10 strain growth, BacTiter-Glo luminescence, 24 h;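 active = inhibition of yeast growth at or above a set limit in either of two replicates at 10 µM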;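 also: this counterscreen used the strain with wild-type TIM10; 0% = yeast with DMSO and 100% = medium wells lacking yeast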
tim23-1 confirm – tim23-1 yeast growth inhibition, confirmed. shares compounds with tim23-1 inh. S. cerevisiae tim23-1 growth, BacTiter-Glo luminescence, 24 h. inhibition, % at 20 µM. 4,400 compounds, 83% hits. AID 463218;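 active = inhibition above about 39% in either of two replicate wells at 20 µM, limit read from the data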;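 also: temperature-sensitive tim23-1 mutant grown at 25 °C; 0% = DMSO wells with yeast and 100% = medium wells without yeast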
* = called active by the depositor; nt = not tested or not shown.

SMILES | NLRP3 yeast inh | NALP1 yeast inh | tim23-1 inh | PfHsp90 yeast 2 | tim10-1 inh | TIM10 inh | tim10-1 confirm | TIM10 conf | tim23-1 confirm
c1ccc(Cc2cc[n+](Cc3ccccn3)cc2)cc1 | 8.8 | -6.0 | 0.6 | 9.0 | 2.1 | 12.8 | nt | nt | nt
Cc1ccccc1NCN1C(=O)C2CCC(C)(C1=O)C2(C)C (stereo not given) | 6.4 | nt | 1.8 | 24.4 | 2.5 | 10.5 | nt | nt | nt
COc1ccc2sc3ccccc3c(=O)c2c1OC | 20.2 | 1.1 | 57.7* | 4.7 | 40.8* | 52.3* | 56.8* | 50.2* | 64.1*
COc1ccc(/C=C/C(=O)c2cc(F)ccc2OC(=O)c2ccc(OC)c(OC)c2)cc1OC | 15.4 | 25.5 | 52.4* | 5.5 | 50.3* | 53.6* | 45.8* | 28.6 | 55.9*
Clc1ncnc2scc(-c3ccc(Br)cc3)c12 | -15.0 | 27.3 | 50.1* | 8.7 | 40.0 | 5.3 | 24.5 | nt | 51.8*
Cc1csc(NC(=O)c2cc3c(s2)CCCCC3)n1 | -8.3 | 11.9 | 57.1* | 22.7 | 46.0* | 41.7* | 38.7* | 36.8* | 49.2*
Cc1cccc(NC(=O)c2ccc([N+](=O)[O-])s2)c1C | -1.9 | 18.9 | 16.4 | 12.6 | 65.8* | 60.7* | 55.2* | 53.0* | nt
COCCOC(=O)C1=C(C)OC(N)=C(C#N)C1c1cc2cccc(C)c2nc1Cl (stereo not given) | 13.9 | 16.0 | 44.1 | -0.3 | 35.0 | 28.7 | nt | nt | nt
CCCn1c(=O)c2ccccc2n2c(SCC(=O)c3ccccc3)nnc12 | 16.8 | 9.9 | 9.4 | 9.8 | 4.6 | 4.6 | nt | nt | nt
CC(C)OCCCN(C)C1CCN(S(=O)(=O)c2ccc(-c3cc(C(F)(F)F)no3)s2)CC1 | 25.6 | 19.3 | 6.8 | -35.5 | 7.4 | 10.5 | nt | nt | nt
O=S(=O)(NC12CC3CC(CC(C3)C1)C2)c1ccc(F)cc1 | 32.5 | 9.5 | 55.0* | -0.2 | 47.8* | 12.1 | 29.9* | nt | 48.8*
COc1ccc(-c2oc3ccccc3c(=O)c2OC(C)=O)cc1 | 4.4 | 3.3 | 59.7* | 3.3 | 42.2* | 55.2* | 33.6* | 48.1* | 59.1*
COc1ccc(S(=O)(=O)n2nc(OC(C)=O)cc2N)cc1 | 11.6 | 1.4 | 9.1 | 33.2 | 7.7 | 13.9 | nt | nt | nt
CCOc1cc(/C=C2\CN(C)C/C(=C\c3ccc(O)c(OCC)c3)C2=O)ccc1O | 15.5 | 8.6 | 52.0* | 7.5 | 57.7* | 30.6 | 47.2* | nt | 61.5*
Cc1sc(N)nc1-c1ccc(Oc2ccccc2)cc1 | 37.4 | 95.4* | 69.3* | -11.4 | 40.3* | 29.1 | 50.5* | nt | 57.0*
CCN1C[C@@H]2[C@@H]3C(=O)N(C)C(=O)[C@@H]3[C@](Cc3ccccc3)(C(=O)OC)N2C1=NCc1ccccc1 | nt | nt | nt | 3.3 | nt | nt | nt | nt | nt
CC1=C(C#N)c2nc(N)c(C#N)c(C)c2/C1=C\c1ccc(C)cc1 | 21.5 | 16.7 | 55.9* | nt | 73.3* | 82.2* | 89.9* | 1.0 | 68.3*
Cc1ccc(S(=O)(=O)/N=C2\C=C(Nc3cccc(C(=O)O)c3)C(=O)c3ccccc32)cc1 | 22.2 | 7.4 | 32.2 | 23.4 | 18.2 | 17.8 | nt | nt | nt
N#C/C(=C\c1ccncc1)c1nc2ccccc2o1 | 5.4 | -4.3 | 71.6* | nt | 56.0* | 41.5* | 43.3* | 33.5* | 60.9*
COc1cccc(-c2noc(C3CCCN(C(=O)Cc4ccccc4)C3)n2)c1 (stereo not given) | -66.2 | 15.2 | 38.9 | 4.6 | 40.0* | 40.8* | 35.5* | 24.0 | nt
c1ccc(Cn2nnc3c(N4CCCCCC4)ncnc32)cc1 | 12.0 | 35.0 | 22.2 | -26.1 | 19.3 | -7.6 | nt | nt | nt
COc1cccc(/C=C2\C(=O)N(c3cccc(C)c3)C(=O)c3ccccc32)c1 | 0.0 | 35.7 | 75.0* | -58.4 | 43.1* | 40.5* | 46.0* | 45.5* | 68.0*
Cc1cc(C)cc(C(=O)NC(CC(N)=O)c2ccc(NCC3CC3)c([N+](=O)[O-])c2)c1 (stereo not given) | 13.5 | 24.8 | -7.3 | 7.0 | -9.3 | 1.9 | nt | nt | nt
O=C(CCNc1ccccc1)c1cccc([N+](=O)[O-])c1 | 7.0 | 18.8 | 19.1 | 3.6 | 24.2 | 13.2 | nt | nt | nt
CC12CCC(C(=O)N(CSC(=S)N/N=C\c3ccccc3Cl)C1=O)C2(C)C (stereo not given) | 8.4 | 7.3 | 58.6* | -7.8 | 40.5* | 57.0* | 22.8 | -22.8 | 41.4*
SMILES | NLRP3 yeast inh | NALP1 yeast inh | tim23-1 inh | PfHsp90 yeast 2 | tim10-1 inh | TIM10 inh | tim10-1 confirm | TIM10 conf | tim23-1 confirm
COc1ccc2c(c1)OC[C@H]1[C@H]2N2C(=O)c3cc(OC)c(OC)cc3NC(=O)[C@@]2(C)[C@H]1c1ccccc1 | 9.0 | nt | 31.2 | -26.8 | 28.9 | 13.0 | nt | nt | nt
O=C(CC1NCCNC1=O)Nc1cccc([N+](=O)[O-])c1 (stereo not given) | 2.5 | 15.9 | -1.6 | -17.9 | -8.9 | -6.2 | nt | nt | nt
Cc1ccc(CNC(=O)C2CCCN(c3nc4ccccc4o3)C2)cc1 (stereo not given) | 20.7 | 30.4 | -6.6 | 12.2 | 0.6 | -8.6 | nt | nt | nt
CCCn1nc(NC(=O)c2cccs2)c2cc3ccccc3nc21 | 26.9 | -5.0 | 52.1* | nt | 49.1* | 23.9 | 37.0* | nt | 51.2*
C#Cc1cccc(NC(=O)c2ccc(Cl)cc2Cl)c1 | -0.7 | 13.9 | 68.0* | 15.8 | 53.5* | 58.5* | 42.5* | 52.2* | 61.2*
CC(C)(O)CN(CCCNC(=S)Nc1ccccc1)C(=S)Nc1ccccc1 | nt | nt | nt | 1.6 | nt | nt | nt | nt | nt
c1ccc(-c2oc3ncnc(NCCCN4CCOCC4)c3c2-c2ccccc2)cc1 | 36.0 | -6.0 | 13.2 | -1.3 | 21.6 | -23.3 | nt | nt | nt
O=C(c1ccc(-c2ccc([N+](=O)[O-])cc2)o1)N1CCCCC1 | -18.0 | 5.1 | 33.3 | 15.4 | 54.2* | 40.0* | 46.2* | 25.4 | nt
CCCN(c1nc(C)cc(OC)n1)S(=O)(=O)c1ccccc1 | -8.2 | 23.8 | 50.7* | -33.3 | 43.9* | 33.7 | 18.4 | nt | 39.9*
COc1ccc(/C=C/C(=O)ONC2=NCCCCC2)cc1OC | -1.2 | -25.8 | 58.4* | -1.2 | 67.6* | 49.0* | 68.6* | 37.0* | 31.2
CCOC(=O)N1CCN(c2nc(-c3ccccc3)c3ccccc3n2)CC1 | 22.7 | 14.4 | 19.3 | -22.3 | 17.4 | 23.1 | nt | nt | nt
Cc1ccc(S(=O)(=O)N(CC(=O)N2CCCC2)C2CCCCC2)cc1 | 9.7 | -68.3 | 11.8 | 16.4 | 12.1 | 14.1 | nt | nt | nt
COc1cc(N=Nc2ccc3ccccc3c2)ccc1O | 33.6 | -0.8 | 62.6* | 109.9* | 40.7* | 3.6 | 13.1 | nt | 2.3
